In PubChem BioAssay (NCATS):
Records with an inconclusive call do not appear. A number with no mark means an inactive call. Active and inactive are the calls of the source. The call rests on the fitted dose curve; in most records, active means well fitted inhibition curve with a large enough effect; inconclusive means small, poorly fitted or top-dose-only effect; inactive means flat fitted curve, though single readings scatter.

Test system: AA1029
Test: qHTS profiling for inhibitors of Plasmodium falciparum proliferation (AID 504749); further: nearly all actives have a fitted effect of over 60% in size;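 on activity, negative = inhibition: 0% = DMSO vehicle and full inhibition = artemisinin control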
Settings: P. falciparum in erythrocytes, SYBR Green DNA, 72 h; series mostly up to 28.7 µM; activity, negative = inhibition: at the top concentration
How it was run: (§1)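 Readout was DNA-dye fluorescence from lysed cultures, ex 485/em 535 nm. Parasitized red cells had grown 72 h with compound; data scaled between 0.29 uM artemisinin and DMSO wells and corrected using vehicle-only plates.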
Potency means the concentration at half of the fitted maximal effect.

CN[C@H](C)CCC=C(C)C was tested, and the Potency was 199 nM (active).

In order of falling “activity, negative = inhibition” value:
1. OCC1O[C@H](Oc2ccc(O)cc2)C(O)C(O)C1O (stereo partly specified)  8.94%
2. CC1(C)C2CC[C@]1(C)[C@@H](O)C2  3.45%
3. Nc1nc(F)nc2c1ncn2[C@@H]1O[C@H](CO)[C@@H](O)[C@H]1O  -0.332%
4. CC1OC(OC2CCC3(C)C(CCC4C3CC(O)C3(C)C(C5=CC(=O)OC5)CCC43O)C2)CC(O)C1OC1CC(O)C(OC2CC(O)C(OC3OC(CO)C(O)C(O)C3O)C(C)O2)C(C)O1 (stereo unspecified)  -2.66%
5. CC1OC(OCC2OC(Oc3c(-c4ccc(OCCO)c(OCCO)c4)oc4cc(OCCO)cc(O)c4c3=O)C(O)C(O)C2O)[C@@H](O)C(O)C1O (stereo partly specified)  -7.2%

Test system: AS120
Test: as above
Settings: P. falciparum in erythrocytes, SYBR Green DNA, 72 h; series mostly up to 28.7 µM; activity, negative = inhibition: at the top concentration
How it was run: as §1

In order of falling “activity, negative = inhibition” value:
1. NC(=O)C1CC2(NC(=O)NC2=O)c2cc(F)ccc2O1 (stereo unspecified)  14.6%
2. Cc1ccc(S(=O)(=O)NC(=O)NC(C)Cc2ccccc2)cc1 (stereo unspecified)  13.4%
3. OCCOC[C@H]1O[C@H](OCCO)[C@H](OCCO)[C@@H](OCCO)[C@@H]1OCCO (tested in a mixture with another compound)  10.2%
4. OCCN1CC(O)C(O)C(O)C1CO (stereo unspecified)  8.97%
5. C[S+](C)CC[C@H](N)C(=O)O  8.63%
6. CC1(Cn2ccnn2)[C@H](C(=O)O)N2C(=O)C[C@H]2S1(=O)=O (stereo partly specified)  8.52%
7. CN(C)CC/C=C1\c2ccccc2COc2ccc(CC(=O)O)cc21  8.22%
8. NC[C@@H]1O[C@H](OC2[C@@H](CO)O[C@@H](OC3[C@H](O)[C@H](N)C[C@H](N)[C@H]3OC3O[C@H](CO)[C@@H](O)[C@H](O)[C@@H]3N)[C@H]2O)C(N)[C@H](O)[C@@H]1O (stereo partly specified)  7.89%
9. NC(=O)c1ncn(C2OC(CO)C(O)C2O)c1N (stereo unspecified)  5.47%
10. CC[C@@H]1/C=C(\C)C[C@H](C)C[C@H](OC)[C@H]2O[C@@](O)(C(=O)C(=O)N3CCCC[C@H]3C(=O)O[C@H](/C(C)=C/[C@@H]3CC[C@H](Cl)[C@H](OC)C3)[C@H](C)[C@@H](O)CC1=O)[C@H](C)C[C@@H]2OC  3.92%
11. C[C@H]1OC(OC2C(O)[C@@H](O)C(OC3C(O)[C@@H](O)C(O)O[C@@H]3CO)O[C@@H]2CO)[C@H](O)C(O)C1N[C@H]1C=C(CO)[C@@H](O)[C@H](O)C1O (stereo partly specified)  3.4%
12. COc1cccc(OC)c1C(=O)NC1C(=O)N2C1SC(C)(C)C2C(=O)O (stereo unspecified)  2.89%
13. CN1[C@@H]2CC[C@@H]1CC(OC(=O)[C@H](CO)c1ccccc1)C2 (stereo partly specified)  2.63%
14. O=[N+]([O-])O[C@H]1CO[C@H]2[C@@H]1OC[C@H]2O  2.24%
15. CCCCCCCCCCCCCCCC(=O)OC[C@H](O)[C@H]1OC[C@@H](O)[C@@H]1O  1.73%
16. O=C(OC[C@@H]1O[C@@](O)(COC(=O)c2cccnc2)[C@H](OC(=O)c2cccnc2)[C@H]1OC(=O)c1cccnc1)c1cccnc1  -0.0732%
17. CC(CCC(=O)O)C1CCC2C3C(=O)C[C@@H]4CC(=O)CC[C@@]4(C)C3CC(=O)[C@]12C (stereo partly specified)  -9.42%
18. CCN(CC)CC(=O)Nc1c(C)cc(C)cc1C  -10.4%
19. CCCC(=O)O[C@]1(C(=O)COC(C)=O)CC[C@H]2C3C[C@H](F)C4=CC(=O)C=CC4(C)[C@@]3(F)[C@@H](O)CC21C (stereo partly specified)  -24.8%

In the case of CCCCC(=O)OCC(=O)[C@]1(O)Cc2c(O)c3c(c(O)c2[C@H](OC2CC(NC(=O)C(F)(F)F)C(O)C(C)O2)C1)C(=O)c1c(OC)cccc1C3=O (stereo partly specified), the Potency is reported as 2000 nM (active).
C[C@H]1[C@@H](OC(=O)CCC(=O)O)OC2OC3(C)CC[C@H]4[C@H](C)CC[C@@H]1[C@@]24OO3 (stereo partly specified) was tested, and the Potency was 5 nM (active).
With COc1cc2c(cc1O)CCN[C@@]21CS[C@H]2c3c(OC(C)=O)c(C)c4c(c3C(COC1=O)N1C2C2c3c(cc(C)c(OC)c3O)CC([C@@H]1O)N2C)OCO4 (stereo partly specified) the Potency was 0.9 nM (active).
For C[n+]1c2cc(N)ccc2cc2ccc(N)cc21, the Potency was 1000 nM (active).
With CC[C@@]1(O)C[C@H](O[C@H]2C[C@@H](N(C)C)[C@@H](O[C@H]3C[C@@H](O)[C@@H](O[C@H]4CCC(=O)[C@@H](C)O4)[C@@H](C)O3)[C@@H](C)O2)c2c(cc3c(c2O)C(=O)c2c(O)cccc2C3=O)[C@H]1C(=O)OC the Potency was 100 nM (active).

For CC(=O)N[C@H]1[C@H](O[C@@H]2c3ccc(c(Cl)c3)Oc3cc4cc(c3O[C@@H]3O[C@H](CO)[C@@H](O)[C@H](O)C3C)Oc3ccc(cc3Cl)C[C@H]3NC(=O)[C@@H](N)c5ccc(O)c(c5)Oc5cc(O)cc(c5)[C@H](NC3=O)C(=O)N[C@H]4C(=O)N[C@H]3C(=O)N[C@@H]2C(=O)N[C@@H](C(=O)O)c2cc(O)cc(O[C@H]4O[C@H](CO)[C@@H](O)C(O)[C@@H]4O)c2-c2cc3ccc2O)O[C@H](CO)[C@@H](O)[C@@H]1O (stereo partly specified), the “activity, negative = inhibition” value was 5.26% [at 12.8 µM].
